The values that follow come from PubChem BioAssay.

The target in this assay is E3 ubiquitin-protein ligase XIAP (Homo sapiens) (UniProt P98170). The experiment in a line: XIAP binders, primary screen, biophysical, small-molecule microarray, fluorescence 635 nm (AID 1181).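 Note: score merges 667 nm emission and signal to noise over triplicate slides.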 As to conditions: small-molecule microarray binding, higher = more signal.
Chain of E3 ubiquitin-protein ligase XIAP (Homo sapiens) (P98170 whole entry, looked up): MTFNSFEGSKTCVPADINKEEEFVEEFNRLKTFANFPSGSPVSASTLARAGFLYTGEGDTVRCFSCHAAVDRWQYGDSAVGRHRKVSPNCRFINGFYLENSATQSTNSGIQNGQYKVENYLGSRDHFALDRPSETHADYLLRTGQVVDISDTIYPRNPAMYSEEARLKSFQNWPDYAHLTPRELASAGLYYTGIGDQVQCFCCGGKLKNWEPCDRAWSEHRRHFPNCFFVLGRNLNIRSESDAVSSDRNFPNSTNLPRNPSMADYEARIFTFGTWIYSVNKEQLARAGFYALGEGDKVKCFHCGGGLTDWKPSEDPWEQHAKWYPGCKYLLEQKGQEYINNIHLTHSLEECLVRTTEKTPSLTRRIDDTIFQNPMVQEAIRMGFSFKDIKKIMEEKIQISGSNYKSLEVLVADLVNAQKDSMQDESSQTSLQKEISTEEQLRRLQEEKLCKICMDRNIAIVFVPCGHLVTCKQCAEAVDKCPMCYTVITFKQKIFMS
The molecule `COc1ccc(C(=O)Nc2ccc(CN3C(=O)[C@]4(O[C@H](CC(=O)N(CCO)Cc5ccccc5)[C@@H]([Si](C)(C)c5ccc(OC)cc5)[C@@H]4C)c4ccccc43)cc2)cc1` showed a composite z-score of -0.209.

`Cc1ccc(S[C@]2(C(=O)NC(C)C)CC(=O)N(Cc3ccccc3)[C@@H]2c2ccc(CO)cc2I)cc1` came in with a composite z-score of 0.301.

With `C=C(CCCC)C(=O)CC[C@@H](OC(C)=O)c1ccc(OCCO)cc1`, the composite z-score is -0.074.

Take `COC(=O)[C@@]1(Cc2ccc(F)cc2)[C@H]2c3cc(C(=O)N4CCCC4)n(CCc4c[nH]c5cc(F)ccc45)c3C[C@H]2CN1C(=O)c1ccccc1`: the composite z-score is 0.0535.

As for `C=CCN1C(=O)[C@]2(O[C@H](CCO)[C@@H]([Si](C)(C)c3ccc(OC)cc3)[C@@H]2C)c2cc(N3C(=O)c4ccccc4Oc4ccccc43)ccc21`, the composite z-score was -0.138.

For the molecule `COC(=O)C(CC#Cc1ccc2c(c1)[C@]1(C(=O)N2)[C@H](c2ccc(OCCO)cc2)N2[C@H](c3ccccc3)[C@H](c3ccccc3)OC(=O)[C@H]2[C@@H]1C(N)=O)C(=O)OC`, the composite z-score was found to be 0.13.

`CC(C)N1C(=O)[C@@]2(Cc3ccccc31)c1ccccc1C(=O)N(Cc1ccccc1C(F)(F)F)[C@H]2c1ccc(CO)cc1` came in with a composite z-score of 0.0377.

In turn, `C=C(C(=O)CC[C@@H](OC(=O)c1ccccc1-c1ccccc1C(=O)O)c1ccc(OCCO)cc1)C(C)C` came in with a composite z-score of -0.101.

Molecule `COc1ccc(CCNC(=O)[C@@]2(C)c3ccccc3C(=O)N(Cc3ccc(OC(F)(F)F)cc3)[C@H]2c2ccc(CO)cc2)cc1` yielded a composite z-score of -0.031.

As to `[N-]=[N+]=NCc1ccccc1[C@H]1OC(c2ccc(OCCCO)cc2)=N[C@@]1(Cc1ccccc1N=[N+]=[N-])C(=O)O`, the composite z-score worked out at 0.166.

As to `CC(C)c1ccc(NN2C(C(O)C3CCCCC3)C=CC3C(=O)N(c4ccccc4)C(=O)C32)cc1` (stereo not given), the composite z-score worked out at 0.0471.

In turn, `CC(CO)N1C(=O)[C@@H]2[C@H]3C(=O)OCC=C[C@H]3OC23C=CCN(c2ccc4ccccc4c2)C(=O)[C@@H]13` (stereo not given in full) returned a composite z-score of -0.138.

`O=C1O[C@H](c2ccccc2)[C@H](c2ccccc2)N2[C@H]1[C@@H](C(=O)O)[C@]1(C(=O)Nc3ccccc31)[C@H]2c1ccc(OCCO)cc1` displayed a composite z-score of 0.18.

For the molecule `C=CCNC(=O)[C@@H]1[C@H]2C(=O)O[C@H](c3ccccc3)[C@H](c3ccccc3)N2[C@H](c2ccc(OCCO)cc2)[C@@]12C(=O)N(C(=O)OCCOC)c1ccccc12`, the composite z-score stood at 0.0623.

With `C[C@]1(C(=O)NC2CC2)c2ccccc2C(=O)N(Cc2cc(F)cc(C(F)(F)F)c2)[C@H]1c1ccc(CO)cc1`, the composite z-score is 0.195.

`C=CCNC(=O)[C@@H]1[C@H]2C(=O)O[C@H](c3ccccc3)[C@H](c3ccccc3)N2[C@H](c2ccc(O)cc2)[C@@]12C(=O)Nc1ccc(C#CC3=CCCCC3)cc12` yielded a composite z-score of 0.28.

`Cc1cccc([C@H]2C[C@H]3C(Br)=C[C@@]2(CO)C(=O)[C@]32CO2)c1` had a composite z-score of 0.273.

The molecule `COc1ccc(CCNC(=O)[C@@]2(c3ccc([N+](=O)[O-])cc3)CC(=O)N(C3CCCCC3)[C@@H]2c2ccc(CO)cc2I)cc1` returned a composite z-score of -0.16.

Consider `C=CC[C@]12N=C(c3ccc(OCCCO)cc3)O[C@H]1c1ccccc1N(CCC)C2=O`, for which the composite z-score turned out to be 0.0655.

Molecule `[N-]=[N+]=Nc1ccccc1C[C@@]1(C(=O)NCc2ccccc2)N=C(c2ccc(OCCCO)cc2)O[C@@H]1c1ccccc1` yielded a composite z-score of 0.204.

`O=C1O[C@@H](c2ccccc2)[C@@H](c2ccccc2)N2[C@@H](c3ccccc3OCCO)[C@]3(C(=O)Nc4ccc(C#CC5(O)CCCCCC5)cc43)[C@@H](C(=O)N3CCCCCCC3)[C@H]12` gave a composite z-score of 1.97.

In the case of `C=CC[C@H](O)c1ccc(O)c2ccccc12`, the composite z-score was -0.113.

Molecule `C=C1C(=O)C=C2CN(C(=O)c3ccccc3)[C@@](Cc3ccc(F)cc3)(C(=O)OC)[C@@H]12` registered a composite z-score of 0.154.

`COc1ccc(C(=O)Nc2cccc(CN3C(=O)[C@]4(O[C@H](CC(=O)N(CCO)Cc5ccccc5)[C@@H]([Si](C)(C)c5ccc(OC)cc5)[C@@H]4C)c4ccccc43)c2)cc1` displayed a composite z-score of 1.38.

With `COC(=O)C1=CC(CCCO)=CC(c2ccc(CN3CCCC3)cc2)N(C)C=C1C(=O)OC` (stereo not given), the composite z-score was -0.153.

As for `[N-]=[N+]=NCc1ccccc1C[C@@]1(C(=O)NCCN2CCOCC2)N=C(c2ccc(OCCCO)cc2)O[C@@H]1c1ccccc1`, the composite z-score is 0.0297.

Molecule `COC(=O)C(CC#Cc1ccc2c(c1)[C@]1(C(=O)N2)[C@H](C(=O)N2CCCCCCC2)[C@H]2C(=O)O[C@H](c3ccccc3)[C@H](c3ccccc3)N2[C@@H]1c1ccc(OCCO)cc1)C(=O)OC` showed a composite z-score of 2.59.

`CN(C)C(=O)[C@]1(CCS(=O)(=O)c2ccccc2)N=C(c2ccc(OCCCO)cc2)O[C@@H]1c1ccccc1CN=[N+]=[N-]` had a composite z-score of 0.558.

The molecule `CC1CC/C=C\[C@H]2OC34C=CCN(CCN5CCOCC5)C(=O)[C@H]3N(C(CO)C(C)C)C(=O)[C@@H]4C2C(=O)O1` (stereo not given in full) had a composite z-score of -0.0172.

Take `COc1ccc([Si](C)(C)[C@H]2[C@H](CC(=O)N(CCO)Cc3ccccc3)O[C@@]3(C(=O)N(c4ccccc4)c4ccccc43)[C@@H]2C)cc1`: the composite z-score is 0.226.

`C=CCNC(=O)[C@H]1[C@@H]2C(=O)O[C@@H](c3ccccc3)[C@@H](c3ccccc3)N2[C@@H](c2ccc(O)cc2)[C@]12C(=O)Nc1ccc(C#CCC(C(=O)OC)C(=O)OC)cc12` gave a composite z-score of 0.256.

Molecule `CC[C@@H]1C=C(C(=O)O)[C@H](c2cccc(Cl)c2)N1S(=O)(=O)c1ccc(C)cc1` yielded a composite z-score of 1.12.

The molecule `C=CCOC(=O)[C@H]1[C@@H]2C(=O)O[C@@H](c3ccccc3)[C@@H](c3ccccc3)N2[C@@H](c2ccc(OCCOC(=O)[C@H]3C[C@H]4C(=O)NCC(=O)N4[C@H]3c3ccc(O)cc3)cc2)[C@]12C(=O)Nc1ccccc12` returned a composite z-score of -0.202.

Turning to `OCCCc1cc[n+](Cc2cc3c(cc2Br)OCO3)cc1`, the composite z-score was -0.0931.

The molecule `COc1ccc([Si](C)(C)[C@@H]2[C@@H](CC(=O)N(CCO)Cc3ccccc3)O[C@]3(C(=O)N(Cc4cccc(I)c4)c4ccccc43)[C@H]2C)cc1` gave a composite z-score of 0.236.
